Over roughly 9,900 sequences, “r (bound/input frequency ratio)” has its median near 0.7; the highest 2% begin near 6.5. The full list was thinned out, with the highest values kept by preference.

To fix the notation:
B1: ENSMUSG00000042529.499|Kcnj12 (ssRNA)
RNA: GGGAGUUCUACAGUCCGACGAUCGCUUCGAUAUCCGCAUGCUACUGGACCAUGUACAGGGCUCCCUGGGGCUUGUCCUCAGGGGCAGAGAAGGACAUGGUGGCAGCAGCACUGAGAACAGGAGCAUGGCCUCUCUCAGACCCCAGGGCAGUCAUUCAGUCUUUUCCAUGGACACUCCCCACCGCUCCACAUACUGCCUCCGCCUCAUUCUUGGGCUCUUCCUGCCUUGCUGUCUUUCCUUCCACACAGAAGCACCAAGCAUCAUCCAUUCCCAUAGGCAAGCCCAGGGCACUCCCAGAGCUCCCUCUUGCGGUCGCACUAGUGUGGAAUUCUCGGGUGUCAAGG
B2: ENSMUSG00000061578.701|Ksr2 (ssRNA)
RNA: GGGAGUUCUACAGUCCGACGAUCGCUUCGAUAUCCGCAUGCUAUACUCCCAGAUCUGGGGUGAUCUCUUGAGGUGCCUUCCUGUAGUCUCUUGUGUCAUCUUCUUCUAAGACCACUAAUAACACCGCCUUUCUCCUUGAUCCGGGCCUCAGACCUCUUCAGAGAUUCUUUCUCUGAAUGUACGUGGGGGACUCCAACAGAUGUUGGGAGAAGACUCAAUAUGAGCAUACGGGGUCAUUGUUCAAUCCUGUAUCAAGACCUUGGAGUUGUCUAAGGCUGUGGGUUUUAAAUACCUGCUGCAGGCCUCUUGCGGUCGCACUAGUGUGGAAUUCUCGGGUGUCAAGG
B3: ENSMUSG00000032194.16|Kank2 (ssRNA)
RNA: GGGAGUUCUACAGUCCGACGAUCGCUUCGAUAUCCGCAUGCUACAGCCACAAGCCACGCAUCAAACCGUCCCUCCUCCAUCCCUCUGUCCCAUUCUGCCUCGGCAUUCCUCAGCCCCUGAACUUCCCUGAGGGAGCCCUGACAUCUACCAGGCUCAAGCUCCUGGAAGCCUUUCCCAGCACCCUGGGUUCAAAGCCAGAAAGCCAAGCUACAUUCUCCUCCCAGUUGGCACCAGUUGACAACGCCUUGGGUGUGGGUUUCUUGUAAAGAACAUAGAGAACAAUCAGCCGGCAAUUAUGGGAGGCUCUUGCGGUCGCACUAGUGUGGAAUUCUCGGGUGUCAAGG
B4: ENSMUSG00000034801.130|Sos2 (ssRNA)
RNA: GGGAGUUCUACAGUCCGACGAUCGCUUCGAUAUCCGCAUGCUAGGCACUGAGAGGAGCCAGCGCUCGAGGGCGUUCUCACGCCUGACUGAUAGAUACCUUUUUAGGGUGAUGAACUUACACAGAUGCAGAAGAUAUGGGGUGGUGGUCCUGGGUUUUAACCCUCUGACCGUCUUCUAGCUUCUAAUUUUGUUUGGUUUUUACAUCUAGGAGACUUAGGAAUAAUACCCACUGUUCUUAAACUCUUUGAGACCAUGUCUUAAAUGUCAGUAUUUGCUGCUGAAGACAAAAACGGAAAAUAGAAUCUCUUGCGGUCGCACUAGUGUGGAAUUCUCGGGUGUCAAGG
B5: ENSMUSG00000031028.491|Tub (ssRNA)
RNA: GGGAGUUCUACAGUCCGACGAUCGCUUCGAUAUCCGCAUGCUACACCCUUUUAAAUGAACAUGGGGUGGUGAUGGUGCCUUAACAAUCUUGACACUAAGGUGAAGCAAGCAAGUAAGGUGUGUGCCUCUGGGAAGACAGGAGUCGGAAGCCAAGGUGUGUGGCAACAGUCUGGAAGAGAGCUUUUGGUAAUCAUACCGUCUUCAGUGACAAGGCAACAAUGCUGUAAAGUGGGUUUGUUUGGUUUUGUUUUUUCUUUCUCUUUUAUGGAAAUGGCAGGUCUAUUUGCCUCAAACGUUAUGUAGCUCUUGCGGUCGCACUAGUGUGGAAUUCUCGGGUGUCAAGG
B6: ENSMUSG00000028439.155|Fam219a (ssRNA)
RNA: GGGAGUUCUACAGUCCGACGAUCGCUUCGAUAUCCGCAUGCUAGCCAUUUCACCCUAGCUCAAAGUCCAGGAGCCAGGCUUCCAGAAAGGCUCUUCAAGAGCAAGCUUAAGGAAAUACAGUGAGCCAAGUGGCUGUAUGAUAUGGUAUGGUAUGGUAUGGUAUGGUAUGGUAUGGUAUGCACAUGUGUGUGCAUGUGUGUGUGCCUGUGUGUGUGCGUGUGCGUGUGUGUAUGUGUGUGCGUGUGUGUGUGUGUGUGUUGUACCCGAGUGUGUGUUGAGCCUAUCUGUCCAGGGAACCAGAUUCUCUUGCGGUCGCACUAGUGUGGAAUUCUCGGGUGUCAAGG
B7: ENSMUSG00000028439.154|Fam219a (ssRNA)
RNA: GGGAGUUCUACAGUCCGACGAUCGCUUCGAUAUCCGCAUGCUACCCAUUGCCAUUUCACCCUAGCUCAAAGUCCAGGAGCCAGGCUUCCAGAAAGGCUCUUCAAGAGCAAGCUUAAGGAAAUACAGUGAGCCAAGUGGCUGUAUGAUAUGGUAUGGUAUGGUAUGGUAUGGUAUGGUAUGGUAUGCACAUGUGUGUGCAUGUGUGUGUGCCUGUGUGUGUGCGUGUGCGUGUGUGUAUGUGUGUGCGUGUGUGUGUGUGUGUGUUGUACCCGAGUGUGUGUUGAGCCUAUCUGUCCAGGGAACCUCUUGCGGUCGCACUAGUGUGGAAUUCUCGGGUGUCAAGG
B8: ENSMUSG00000028439.153|Fam219a (ssRNA)
RNA: GGGAGUUCUACAGUCCGACGAUCGCUUCGAUAUCCGCAUGCUACUGUGCCCCAUUGCCAUUUCACCCUAGCUCAAAGUCCAGGAGCCAGGCUUCCAGAAAGGCUCUUCAAGAGCAAGCUUAAGGAAAUACAGUGAGCCAAGUGGCUGUAUGAUAUGGUAUGGUAUGGUAUGGUAUGGUAUGGUAUGGUAUGCACAUGUGUGUGCAUGUGUGUGUGCCUGUGUGUGUGCGUGUGCGUGUGUGUAUGUGUGUGCGUGUGUGUGUGUGUGUGUUGUACCCGAGUGUGUGUUGAGCCUAUCUGUCCACUCUUGCGGUCGCACUAGUGUGGAAUUCUCGGGUGUCAAGG
B9: ENSMUSG00000058297.516|Spock2|37:41 (ssRNA)
RNA: GGGAGUUCUACAGUCCGACGAUCGCUUCGAUAUCCGCAUGCUAAUCUUACCCCCAGUGUUCCACAGGAGUCGUGACCACCACACAUGGGUGGGCACAGGUCUGCCUUGCUCCAGCCCCCUCCCUUGGUUUCUGUUGGUACCCAUUUGGCUUUUAUCUGCUUUCUGCUUCACCACUAAGUGCGUAGGUGGGGUCUUUUGAUAUCGGCUCCCCAAAGCCCAAGCCCACAGCCCUAGGAGAGAACCAGGGGCCCAUCUUUGACACCUGGGCCAUCACGAGCCCUCCCGCCUGCAGUUGUCCUAGGGCUCUUGCGGUCGCACUAGUGUGGAAUUCUCGGGUGUCAAGG

Chain of TDP-43 (Q13148 whole entry): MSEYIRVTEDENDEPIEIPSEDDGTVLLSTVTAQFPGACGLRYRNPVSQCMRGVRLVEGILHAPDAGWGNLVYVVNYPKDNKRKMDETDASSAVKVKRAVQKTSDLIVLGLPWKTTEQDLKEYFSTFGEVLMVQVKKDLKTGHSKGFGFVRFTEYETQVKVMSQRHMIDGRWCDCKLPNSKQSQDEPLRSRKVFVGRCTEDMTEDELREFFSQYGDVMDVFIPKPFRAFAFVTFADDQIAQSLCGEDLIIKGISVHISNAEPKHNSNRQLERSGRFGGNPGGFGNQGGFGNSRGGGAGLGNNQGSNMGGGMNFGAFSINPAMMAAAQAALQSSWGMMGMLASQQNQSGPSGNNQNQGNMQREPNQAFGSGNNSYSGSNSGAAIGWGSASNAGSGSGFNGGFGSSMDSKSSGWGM

The test concerns the target TDP-43 (Homo sapiens, UniProt Q13148 1-414). The test can be described thus: RNA Bind-n-Seq with designed 260-mer pool; 25 mM Tris-HCl, 150 mM KCl, 3 mM MgCl2, BSA (printed 500 mg/mL), 20 units/mL SUPERase IN; pH not stated; 500 nM RNA pool, 1 h, 4 C; TDP-43 5, 50, 500 nM; high values mean tight binding. Particulars: protein: recombinant; tags: SBP (GST cleaved off with PreScission; pGEX-GST-SBP). A digest of the protocol: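 An in vitro-transcribed pool of 260-nt 3′ UTR oligos (500 nM) was incubated for 1 h at 4 °C with recombinant SBP-tagged TDP-43 at 5, 50 or 500 nM held on streptavidin beads. The buffer contained 25 mM Tris-HCl, 150 mM KCl, 3 mM MgCl2, BSA and SUPERase IN. Biotin-eluted bound RNA was sequenced, and binding, R, is each oligo's normalized read abundance in the bound sample over that in input.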
As for B1, the binding signal is 1.51 R (bound/input frequency ratio).

Consider B2, for which the binding signal is 0.292 R (bound/input frequency ratio).

Consider B3, for which the binding signal is 1.15 R (bound/input frequency ratio).

Take B4: the binding signal was 0.376 R (bound/input frequency ratio).

With B5, the binding signal is 1.97 R (bound/input frequency ratio).

As to B6, the binding signal was 7.8 R (bound/input frequency ratio).

Consider B7, for which the binding signal was 7.96 R (bound/input frequency ratio).

For B8, the binding signal is 6.09 R (bound/input frequency ratio).

In the case of B9, the binding signal was 0.797 R (bound/input frequency ratio).

The record behind these values is publication PMC12864922, “TDP-43 directly inhibits mRNA accumulation in neurites through modulation of mRNA stability”.
